Results as given in publication PMC5540273 (PLoS ONE, 2017).

What was measured:
Details in all cases: concentration: 1 μM, replicates: in singlicate; n = 1
AURKC = system: AURKC
AXL = system: AXL
BIKE = system: T1, BIKE
T1 construct: gene BMP2K

BLK = system: BLK
BMPR1A = system: BMPR1A
BMPR1B = system: BMPR1B
BMPR2 = system: BMPR2
BMX = system: BMX
BRAF = system: BRAF
BRK = system: T2, BRK
T2 construct: gene PTK6

BRSK1 = system: BRSK1
BRSK2 = system: BRSK2
BTK = system: BTK
BUB1 = system: BUB1
CAMK1B = system: CAMK1B
CAMK1D = system: CAMK1D
CAMK1G = system: CAMK1G
CAMK1 = system: CAMK1
CAMK2A = system: CAMK2A
CAMK2B = system: CAMK2B
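Also: KINOMEscan kinase panel screen.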

| Structure (SMILES) | %Inh (AURKC) [%] | %Inh (AXL) [%] | %Inh (BIKE) [%] | %Inh (BLK) [%] | %Inh (BMPR1A) [%] | %Inh (BMPR1B) [%] | %Inh (BMPR2) [%] | %Inh (BMX) [%] | %Inh (BRAF) [%] | %Inh (BRK) [%] | %Inh (BRSK1) [%] | %Inh (BRSK2) [%] | %Inh (BTK) [%] | %Inh (BUB1) [%] | %Inh (CAMK1B) [%] | %Inh (CAMK1D) [%] | %Inh (CAMK1G) [%] | %Inh (CAMK1) [%] | %Inh (CAMK2A) [%] | %Inh (CAMK2B) [%] |
| --- | --- | --- | --- | --- | --- | --- | --- | --- | --- | --- | --- | --- | --- | --- | --- | --- | --- | --- | --- | --- |
| Nc1nc(-c2cccnc2)c(-c2ccnc3ccccc23)s1 [GW684083] | 10 | 7 | 34 | 58 | 0 | 55 | 28 | 34 | 0 | 9 | 10 | 0 | 8 | 58 | 0 | 6 | 0 | 8 | 0 | 0 |
| Nc1nc(-c2ccc3c(N)n[nH]c3c2)cc(N2CCCCC2)n1 [GSK2228768] | 23 | 0 | 56 | 4 | 0 | 0 | 0 | 0 | 0 | 0 | 5 | 0 | 0 | 21 | 8 | 5 | 0 | 13 | 0 | 0 |
| NC(=O)c1sc(-n2cnc3ccccc32)cc1OCc1ccccc1F [GSK1024306] | 38 | 0 | 60 | 0 | 0 | 0 | 27 | 6 | 0 | 14 | 5 | 0 | 0 | 20 | 31 | 0 | 0 | 0 | 0 | 0 |
| CN1CCC(n2cnc(-c3ccc(F)cc3)c2-c2ccnc(NC3CCNCC3)n2)CC1 [SB-229482] | 0 | 48 | 0 | 10 | 6 | 0 | 1 | 0 | 0 | 0 | 0 | 0 | 10 | 17 | 28 | 0 | 2 | 0 | 0 | 0 |
| Fc1ccc(Nc2nccc(-c3c(-c4ccc(Cl)cc4)nn4ncccc34)n2)cc1F [GW829058] | 0 | 1 | 0 | 0 | 18 | 18 | 32 | 5 | 37 | 6 | 0 | 4 | 75 | 35 | 13 | 32 | 0 | 22 | 16 | 18 |
| CN1c2ccc(-c3ccc(C(=O)NCCO)cc3)cc2-c2[nH]ncc2S1(=O)=O | 9 | 17 | 10 | 26 | 19 | 16 | 0 | 13 | 19 | 0 | 0 | 15 | 6 | 0 | 23 | 45 | 0 | 49 | 67 | 66 |
| CCCc1ccc(S(=O)(=O)NC2CCN(c3ccnc(Nc4ccc(OC)cc4)n3)C2)cc1 (stereo not drawn) [GSK1379737] | 0 | 0 | 0 | 30 | 0 | 0 | 8 | 0 | 0 | 6 | 0 | 0 | 0 | 47 | 0 | 11 | 0 | 5 | 0 | 0 |
| CCc1nc(-c2cccc(N(C)S(=O)(=O)c3ccccc3)c2)c(-c2ccnc(Nc3ccc(N4CCN(C(C)=O)CC4)nc3)n2)s1 [GSK1645895] | 0 | 0 | 0 | 64 | 0 | 0 | 0 | 15 | 60 | 31 | 0 | 0 | 0 | 0 | 27 | 29 | 16 | 45 | 0 | 0 |
| Clc1ccc(-c2cc(-c3c[nH]nc3-c3ccccn3)ccn2)cc1 [GW681251] | 17 | 0 | 23 | 35 | 0 | 0 | 0 | 10 | 0 | 0 | 0 | 0 | 0 | 31 | 0 | 2 | 0 | 0 | 0 | 0 |
| COc1cc2ncnc(Nc3ccc(OCc4ccccc4Br)c(Cl)c3)c2cc1OC.Cl [GI261590] | 42 | 19 | 5 | 49 | 0 | 0 | 15 | 4 | 7 | 66 | 0 | 37 | 0 | 66 | 21 | 0 | 0 | 12 | 0 | 0 |
| CSc1nn2c(=O)cc(N3CCOCC3)nc2n1Cc1cccc(Cl)c1Cl [GSK2347225] | 11 | 45 | 29 | 52 | 19 | 1 | 0 | 6 | 0 | 17 | 0 | 0 | 0 | 0 | 0 | 8 | 17 | 0 | 0 | 0 |
| C[C@H]1CC[C@@H](C(=O)Nc2ccccc2)CN1c1cc(-c2ccc3c(N)n[nH]c3c2)nc(N)n1 [GSK2283293] | 25 | 0 | 23 | 50 | 0 | 0 | 0 | 7 | 0 | 19 | 0 | 0 | 0 | 49 | 23 | 17 | 0 | 11 | 0 | 0 |
| CS(=O)(=O)CCNCc1nc(-c2ccc3ncnc(Nc4ccc(OCc5cccc(F)c5)c(Cl)c4)c3c2)cs1.Cl [GW583340] | 0 | 0 | 0 | 25 | 0 | 0 | 0 | 0 | 0 | 0 | 0 | 0 | 0 | 0 | 6 | 15 | 2 | 20 | 0 | 0 |
| O=C(Nc1ccccc1)Nc1ccc(Oc2ccc3nccn3n2)cc1 | 16 | 0 | 0 | 13 | 18 | 6 | 0 | 8 | 0 | 0 | 0 | 0 | 0 | 0 | 0 | 0 | 0 | 0 | 0 | 0 |
| Nc1n[nH]c2nnc(-c3ccccc3)cc12 [SB-517389] | 0 | 0 | 0 | 0 | 4 | 0 | 0 | 0 | 0 | 20 | 0 | 0 | 0 | 0 | 38 | 28 | 0 | 15 | 0 | 0 |
| COc1cc2c(Nc3cccc(NC(=O)c4ccccc4)c3)ncnc2cc1OCCCN1CCOCC1 [GSK223810] | 51 | 42 | 42 | 58 | 9 | 0 | 0 | 33 | 34 | 18 | 0 | 10 | 0 | 31 | 37 | 18 | 0 | 32 | 0 | 0 |
| COC(=O)c1cccc(NC(=O)NCCNc2ccnc(Nc3ccc(F)cc3)n2)c1 [GSK1379883] | 32 | 5 | 22 | 0 | 0 | 0 | 0 | 21 | 0 | 24 | 0 | 0 | 0 | 10 | 2 | 21 | 0 | 27 | 0 | 0 |
| CNc1nccc(-c2c(-c3ccc(F)cc3)ncn2CCCN2CCOCC2)n1 [SB-222516] | 21 | 14 | 0 | 17 | 13 | 0 | 30 | 3 | 6 | 0 | 0 | 3 | 0 | 0 | 0 | 0 | 0 | 0 | 8 | 16 |
| OCCOCCn1ccc2ncnc(Nc3ccc(Oc4cccc(Cl)c4)c(Cl)c3)c21 | 0 | 0 | 0 | 3 | 1 | 0 | 0 | 13 | 0 | 0 | 0 | 33 | 0 | 0 | 0 | 0 | 0 | 0 | 0 | 0 |
| COc1ccc(NC(=O)Nc2ccc(C)c(-c3ccc(C(=O)Nc4ccncc4)cc3)c2)cc1 [GSK1398475] | 0 | 0 | 0 | 28 | 0 | 0 | 0 | 14 | 0 | 32 | 0 | 0 | 0 | 28 | 1 | 3 | 0 | 4 | 0 | 0 |
| Fc1ccc(-c2ncn(CCCNCc3ccccc3)c2-c2ccncc2)cc1 | 0 | 18 | 0 | 7 | 13 | 24 | 16 | 7 | 16 | 3 | 0 | 0 | 0 | 12 | 0 | 4 | 0 | 2 | 21 | 6 |
